Bioassay records: PubChem BioAssay, National Center for Advancing Translational Sciences (NCATS)
The list is not random: actives were taken first. Their share in the collection is about 18%.
DT40 TDP1 no CPT = qHTS for Inhibitors of human tyrosyl-DNA phosphodiesterase 1 (TDP1): qHTS in cells in absence of CPT. DT40 Tdp1-/- hTDP1 cells, no CPT, ATP luminescence, 48 h. Potency, µM (top dose mostly 46.2 µM), inactives show at the top dose activity change, negative = growth inhibition, usual class: inhibitors. actives 15% (n = 420,000); further: potency means the concentration at half of the fitted maximal effect; nearly all actives have a fitted effect of over 55% in size
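A cellular qHTS used chicken DT40 cells lacking endogenous Tdp1 but carrying stably transfected human TDP1. Compounds were applied without camptothecin, and cell growth kinetics were judged by ATP-dependent luminescence after ≥48 hr.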
TDP1 cell CPT = qHTS for Inhibitors of human tyrosyl-DNA phosphodiesterase 1 (TDP1): qHTS in cells in presence of CPT; chicken DT40 Tdp1-/-;hTDP1 cells + 20 nM CPT, ATP luminescence, 48 h; Potency, µM (titrated, usually from 46.2 µM), inactives show at the top dose activity change, negative = growth inhibition, usual class: inhibitors; actives 12% (n = 420,000); AID 686979, 2013; further: potency means the concentration at half of the fitted maximal effect; nearly all actives have a fitted effect of over 55% in size
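Chicken DT40 Tdp1-/- cells stably complemented with human TDP1 were seeded at 400 cells/well in medium containing 20 nM camptothecin, exposed to pin-transferred compounds, and grown at 37 °C for at least 48 hr. Viability was read as ATP luminescence.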
Gal4-VP16 FLuc = VP16 counterscreen qHTS for inhibitors of ROR gamma transcriptional activity | Drosophila S2 Gal4-VP16 UAS-luciferase, luminescence, 20 h | Potency, µM (highest dose often 53.6 µM), for inactives: top-dose activity, negative = inhibition, hits mostly inhibitors | actives 3.5% (n = 310,000) | AID 2546, 2010;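 further: Gal4-VP16 expression switched on by copper sulfate through the metallothionein promoter; potency means the concentration at half of the fitted maximal effect; nearly all actives have a fitted effect of over 50% in size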
IL-1B inflam inh = qHTS for Inhibitors of Inflammasome Signaling: IL-1-beta AlphaLISA Primary Screen; AID 743279, 2014; THP-1 LPS/ATP IL-1B secretion, AlphaLISA, 16 h; hits give low values; activity change, % at 57.5 µM; actives 4.7% (n = 360,000); in the data active means activity change below about -50%; inconclusive means mostly about -30% to -49%
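THP-1 cells pretreated 1 hr with compounds (up to 57.5 uM final), then stimulated with LPS (250 ng/mL final) plus ATP (1.25 mM final); secreted IL-1B measured by AlphaLISA after 16 hr, decreased signal indicating inhibition.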
LDHA block = qHTS assay for inhibitors of human lactate dehydrogenase. L-lactate dehydrogenase A chain (Homo sapiens), P00338. purified LDHA, NADH/diaphorase-resazurin fluorescence; hits give low values. activity change, % (values are at about 110 or 230 µM). actives 0.15% (n = 480,000). AID 1347041, 2019; in the data active means activity change below about -30%; inconclusive means mostly about -25% to -30%;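 further: plate controls were DMSO wells for no effect and wells without enzyme for full effect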
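LDH5 2 nM; NADH 0.06 mM, pyruvate 0.2 mM; 200 mM Tris pH 7.4, EDTA, Tween-20; 5 min RT. Detection: diaphorase 0.133 mg/mL + resazurin 37 µM, fluorescence ex540/em590 at 0 and 20 min; normalized to enzyme-free and DMSO wells.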
RORgamma inh = qHTS for inhibitors of ROR gamma transcriptional activity. AID 2551, 2010. Nuclear receptor ROR-gamma (Mus musculus), P51450. Potency, µM (top dose mostly 53.6 µM), for inactives: top-dose activity change, negative = inhibition, usual class: inhibitors. Drosophila S2 Gal4-RORgamma UAS-luciferase reporter, 20 h. actives 5.4% (n = 310,000); further: potency means the concentration at half of the fitted maximal effect; nearly all actives have a fitted effect of over 60% in size
Target sequence (P51450 whole entry, looked up, the tested form may be a part): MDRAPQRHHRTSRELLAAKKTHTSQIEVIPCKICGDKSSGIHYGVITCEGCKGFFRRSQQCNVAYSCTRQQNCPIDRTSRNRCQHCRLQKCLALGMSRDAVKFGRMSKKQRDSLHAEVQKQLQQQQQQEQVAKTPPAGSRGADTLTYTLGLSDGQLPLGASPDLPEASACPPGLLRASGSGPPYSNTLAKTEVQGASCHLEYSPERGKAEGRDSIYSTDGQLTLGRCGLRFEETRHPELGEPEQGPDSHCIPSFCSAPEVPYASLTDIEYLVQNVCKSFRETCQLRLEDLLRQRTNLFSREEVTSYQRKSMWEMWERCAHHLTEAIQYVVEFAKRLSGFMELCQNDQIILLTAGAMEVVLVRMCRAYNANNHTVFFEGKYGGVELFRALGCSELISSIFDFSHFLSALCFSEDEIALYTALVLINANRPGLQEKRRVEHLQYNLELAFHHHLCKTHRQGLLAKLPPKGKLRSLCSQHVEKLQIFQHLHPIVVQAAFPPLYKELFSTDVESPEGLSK
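Drosophila S2 cells stably expressing Gal4-DBD/mouse RORγ fusion under metallothionein promoter plus UAS-luciferase; compound 1 h, then 700 uM CuSO4 induction for 20 h at ambient temperature; inhibition read as reduced luminescence.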
Starred values were filed as active, the others as inactive; ? = inconclusive; . = no result shown. Unless noted, the call rests on the fitted dose curve; in most records, active means well fitted curve in the direction sought with a large enough effect; inconclusive means small, poorly fitted or top-dose-only effect, or another doubt; inactive means no such curve, though single readings can be large; an effect the other way counts as inactive or inconclusive. Unless noted, on the % scale 0 is the no-effect control and ±100 the full control effect.

SMILES	DT40 TDP1 no CPT	TDP1 cell CPT	Gal4-VP16 FLuc	IL-1B inflam inh	LDHA block	RORgamma inh
COc1ccc(Cl)cc1N1CC(c2nc3ccccc3n2CC(=O)N(C(C)C)C(C)C)CC1=O (configuration not stated)	.	.	.	.	-12	.
COc1cccc(CNc2nc3cc(-c4ccc(OC)cc4C)sc3c(=O)n2C)c1	?	?	.	-15	-3	.
COc1ccc(N2C(=O)CS/C2=N\C(=S)Nc2ccccc2)cc1	5.8µM*	6.5µM*	-4%	31	-12	-37%
COC(=O)CC(NC(=O)c1cccc(CS(C)(=O)=O)c1)c1ccc(C)cc1 (configuration not stated)	.	.	.	.	-18	.
Cc1cc(C)cc(-n2ccnc2SCC(=O)Nc2ccc3c(c2)OCO3)c1	21µM*	?	.	.	3	.
Cc1[nH]n(-c2ccccc2)c(=O)c1C(C[N+](=O)[O-])c1ccc(Br)cc1 (configuration not stated)	9.2µM*	12µM*	-26%	-15	-2	?
O=S(=O)(c1ccc2c(c1)OCCO2)N1CCC(c2nc3ccc(Cl)cc3[nH]2)CC1	12µM*	8.2µM*	-6%	-72*	-8	33%
COC(=O)c1sc(N2C(=O)C(=O)/C(=C(/O)c3cccc(OC)c3)C2c2ccccc2F)nc1C (configuration not stated)	.	.	.	.	16	.
O=C(O)C(c1c[nH]c2ccccc12)N1CCN(Cc2ccccn2)CC1 (configuration not stated)	.	.	.	.	-6	.
NC(Cc1ccccc1)c1nnc(SCc2ccccc2)o1 (configuration not stated)	.	.	.	.	0	.
COC(=O)c1cccc(Nc2nc(-c3ccncc3)nc3ccccc23)c1	?	?	4%	17	-5	?
COc1ccc(N(CC(=O)Nc2ccc(Cl)cc2)S(=O)(=O)c2c(C)n[nH]c2C)cc1	2%	?	10%	9	0	14%
COC(=O)C1(CO)NC(c2ccc(C)cc2)C2C(=O)N(c3ccccc3)C(=O)C21 (configuration not stated)	7%	9%	-1%	10	-3	-30%
Cc1cccc(-n2ncc3c(Nc4ccc(C)c(Cl)c4)ncnc32)c1	18µM*	18µM*	.	.	2	.
Cc1ccc2nc(C)/c(=N\O)c(C)nc2c1	-5%	0%	-2%	-15	1	11µM*
O=C(NCCCN1CCOCC1)c1cc(-c2ccc(Cl)s2)nc2ccccc12	?	?	.	-78*	-3	.
CCCNC(=O)Cn1c(=O)/c(=C\c2ccc(-c3cccc([N+](=O)[O-])c3)o2)s/c1=C\C(=O)C(C)(C)C	23µM*	23µM*	-7%	9	0	38%
COc1ccc(OC)c(C2C=C(c3ccc(C)c(C)c3)Nc3nnnn32)c1 (configuration not stated)	2.3µM*	4.6µM*	4%	22	0	?
COc1ccc(CN2CCC2(C)C(=O)NCc2ccc3c(c2)OCO3)c2ccccc12 (configuration not stated)	?	23µM*	.	12	-2	.
CCCCN1C(=S)NC[C@@H]1Cc1cccc2ccccc12	?	?	11µM*	13	-4	3.2µM*
CC(C)(C)c1ccc(-c2nc3cc(NC(=O)c4cccc(Br)c4)ccc3o2)cc1	4.6µM*	?	.	.	3	.
CCCCNc1c(-c2ccc(SC3CCCCC3)c(OC)c2)nc2ccc(Cl)cn12	16µM*	?	.	-19	0	.
CC(NC(=O)c1ccco1)C(=O)N1CCN(c2cccc(Cl)c2)CC1 (configuration not stated)	-26%	?	.	-5	-4	.
CCOC(=O)c1c(C)n(C)c2ccc(OCC#N)cc12	.	.	.	.	-2	.
COc1cc2c(cc1OC)C(=O)N1[C@H]3c4cc(Cl)ccc4OC[C@@H]3[C@H](c3ccccc3)[C@]1(C)C(=O)N2	18µM*	21µM*	.	-50*	-6	.
SMILES	DT40 TDP1 no CPT	TDP1 cell CPT	Gal4-VP16 FLuc	IL-1B inflam inh	LDHA block	RORgamma inh
COc1ccc2cc(CNC(=O)CNC(=O)c3ccc(C)cc3)ccc2c1	.	.	.	.	12	.
COc1ccccc1Nc1nc(-c2ccccc2)cs1	.	.	.	.	-1	.
Cc1cc(N2CCN(C)CC2)nc2ccc(NC(=S)N3CCN(c4ccc(Cl)cc4)CC3)cc12	?	9.2µM*	?	38	-2	?
CN(C)C(CNC(=O)c1cc(S(=O)(=O)N(C)c2ccc(F)cc2)ccc1Cl)c1ccco1 (configuration not stated)	7.3µM*	9.2µM*	.	6	-2	.
CCOc1ccccc1C(=S)NC1CCCCC1	-10%	4%	?	6	-3	10µM*
CC1=CC(C)(C)NC(=S)N1c1cccc(C)c1	?	?	11µM*	-26	-5	4.5µM*
COc1ccc(C=CC(=O)c2ccc3cc(OC)c(OC)cc3c2)cc1OC	5.8µM*	?	.	-98*	-3	.
CC(NC(=S)Nc1ccc(OC(F)F)cc1OC(F)F)C(C)(C)C (configuration not stated)	?	?	16µM*	-91*	-5	7.9µM*
O=C1CC(c2ccc(Cl)c([N+](=O)[O-])c2)c2ccc3ccccc3c2N1 (configuration not stated)	?	?	-3%	-11	-1	?
COc1ccc(/C=N/O)cc1	.	.	.	.	5	.
CCOC(=O)[C@]12CCC=C1N(Cc1cccc3ccccc13)C(=O)[C@H](CC(=O)N1CCOCC1)C2	?	?	.	-17	3	.
CSCCC(NC(=O)[C@@H](NC(=O)c1ccc(C)cc1)C(C)C)c1nnc2ccccn12 (some centres not stated)	.	.	.	.	1	.
Cc1c(NC(=O)c2cc(-c3ccccc3)nc3ccccc23)c(=O)n(-c2ccccc2)n1C	?	?	.	-7	-7	.
Cc1cnc2c(S(=O)(=O)NCCCN3CCCC3)cccc2c1	.	.	.	.	-6	.
OC(C#Cc1ccccn1)c1cccs1 (configuration not stated)	16µM*	18µM*	4.5µM*	-95*	8	10µM*
COc1ccc(-c2nnc(SCc3cn4cccc(C)c4n3)o2)cc1OC	.	.	.	.	-7	.
